Compounds with a hit are over-represented: about 21% of the library has one in this group of screens.
CYP2C9 inh = human CYP2C9 inhibition; P11712; CYP2C9 Supersomes, luciferin-H conversion, luminescence; inhibition, % at 5 µM; actives 20% (n = 96,000);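 active means blocking of liver enzyme CYP2C9 beyond about 50% at 5 µM, limit read from the data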
CYP2C9 act = increases human cytochrome P450 2C9 activity; P11712; recombinant CYP2C9, luciferin-H conversion, luminescence; hits give high values; factor 1 = untreated enzyme, 0 = blocked; activation factor at 5 µM; actives 1.4% (n = 96,000); AID 1024;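 active means activation factor of 2 or more for CYP2C9 at a 5 µM dose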;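 further: 0 = sulfaphenazole-blocked wells and 1 = vehicle-only wells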
MRP-1 activ = MRP-1 activation. H69AR cells + doxorubicin, viability rescue, CellTiter-Glo. viability increase, % at 10 µM. actives 0.61% (n = 140,000);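 active means viability gain under doxorubicin at or above a set limit, the compound median plus 3 SD, cut at about 4.7% in these data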;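 further: MRP-1 overexpressing cells given doxorubicin 25 µM after compound pretreatment; 18-22 h compound pretreatment then 72 h with doxorubicin before readout; 0% = doxorubicin-only wells and 100% = vehicle-treated cells without doxorubicin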
CYP2C19 inh = human CYP2C19 inhibition | P33261 | CYP2C19 Supersomes, luciferin-H EGE luminescence, 30 min | inhibition, % at 5 µM | actives 21% (n = 96,000) | AID 778;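 active means CYP2C19 inhibition above a set limit at 5 µM in the primary screen, cut at about 50% in these data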;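 further: plate controls were negative control wells for no effect and 2.5 mM tranylcypromine positive control for full effect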
Target sequence (P33261 whole entry, looked up): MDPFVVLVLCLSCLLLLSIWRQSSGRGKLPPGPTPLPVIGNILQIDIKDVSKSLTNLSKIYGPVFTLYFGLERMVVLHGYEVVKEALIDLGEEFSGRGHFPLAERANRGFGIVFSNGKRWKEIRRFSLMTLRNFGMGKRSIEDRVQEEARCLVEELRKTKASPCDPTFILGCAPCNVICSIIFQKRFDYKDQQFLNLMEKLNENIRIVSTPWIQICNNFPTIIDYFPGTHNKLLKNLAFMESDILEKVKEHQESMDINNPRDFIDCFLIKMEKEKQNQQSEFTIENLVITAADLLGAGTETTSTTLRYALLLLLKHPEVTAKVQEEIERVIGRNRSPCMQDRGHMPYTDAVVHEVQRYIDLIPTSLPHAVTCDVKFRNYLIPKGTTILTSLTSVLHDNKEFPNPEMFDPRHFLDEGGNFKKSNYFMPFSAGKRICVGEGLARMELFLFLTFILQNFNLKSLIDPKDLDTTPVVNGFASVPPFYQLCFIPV
CYP2C19 act = cytochrome P450 2C19 (human) activation. P33261. recombinant CYP2C19, luciferin-H EGE luminescence; hits give high values; 0 = fully inhibited enzyme, 1 = untreated enzyme. activation factor at 5 µM. 96,000 tested, under 10 active;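 active means activation factor of at least 2 at 5 µM in the primary screen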;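 further: 0 = wells with 2.5 mM tranylcypromine and 1 = vehicle-only wells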
MRP resist rev = reverses drug resistance mediated by MRP | H69AR cells + 2 uM doxorubicin, CellTiter-Glo, 72 h | differential viability (reversal), % at 10 µM | actives 0.04% (n = 85,000) | AID 602;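 active means viability drop by adding the cancer drug above about 55%, with treated viability meeting a 40% cutoff, limit read from the data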;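 further: viability without doxorubicin minus viability with 2 µM doxorubicin for each compound; larger differential means the compound sensitizes cells more to doxorubicin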
The depositor's hits bear a star; / = no result shown.

SMILES | CYP2C9 inh | CYP2C9 act | MRP-1 activ | CYP2C19 inh | CYP2C19 act | MRP resist rev
Cn1cc([N+](=O)[O-])c(C(=O)N(Cc2ccccc2)Cc2ccccc2)n1 | / | / | -2 | / | / | /
CC(=O)CN1Cc2ccccc2/C1=N\C(=O)Nc1ccccc1 | 48 | 0.5 | -2 | 58* | 0.4 | -3
O=C(CSC1=NCCS1)N1CCN(c2ccc(Cl)cc2)CC1 | 16 | 0.8 | -5 | 62* | 0.4 | -12
COC(=O)C1=C(N)Oc2c(oc(CO)cc2=O)C1c1ccccc1F (stereo unspecified) | 9 | 0.9 | -3 | -1 | 1 | 30
CN1CCc2c(sc3c2c(=O)n(-c2ccccc2)c2nnc(SCc4ccccc4F)n32)C1 | / | / | / | / | / | 13
CCC(=O)N1c2ccccc2NC2=C(C(=O)CCC2)C1c1ccc(N(C)C)cc1 (stereo unspecified) | -2 | 1 | -3 | -5 | 1.1 | 9
COc1nn(CC(=O)N2N=C(C(F)F)CC2(O)C(F)F)cc1[N+](=O)[O-] (stereo unspecified) | / | / | -3 | / | / | 11
Clc1ccc(Cl)c(OCc2cc(-c3ccccc3Cl)on2)c1 | -41 | 1.4 | -3 | 28 | 0.7 | /
CCOC(=O)c1nn(-c2ccc(F)cc2)c2nc(Nc3ccccc3)cc(=O)n12 | / | / | 1 | / | / | /
Cc1c(OCc2ccccc2)c(=O)ccn1Cc1ccc(Cl)cc1 | 57* | 0.4 | 0 | 31 | 0.7 | -6
CCCCn1nnnc1SCC(=O)Nc1cccc(C)n1 | 20 | 0.8 | -1 | 65* | 0.3 | -12
Cc1cc(S(=O)(=O)Nc2cccnc2)c(C)s1 | 24 | 0.8 | 0 | 42 | 0.6 | 5
COc1cc(NC(=S)N2CCN(c3ccccn3)CC2)cc(OC)c1 | / | / | 1 | / | / | /
CCN(CCCNC(=O)C1CCC(=O)N1C(C)C)c1cccc(C)c1 (stereo unspecified) | 11 | 0.9 | -2 | 23 | 0.8 | 1
O=C(CCCn1c(=O)c2ccccc2n(CC(=O)NCc2ccco2)c1=O)NCc1ccco1 | 41 | 0.6 | -1 | 3 | 1 | -1
COc1cc(S(=O)(=O)Nc2cccc(C)c2)ccc1NC(=O)c1ccncc1 | / | / | 5.2* | / | / | /
Cc1ccc(N/C(SCc2ccccc2C)=C(/C#N)C(=O)NCc2ccco2)cc1C | 80* | 0.2 | -5 | 29 | 0.7 | 15
CCOc1cc(S(=O)(=O)N2CCOCC2)ccc1F | -41 | 1.4 | -2 | 57* | 0.4 | 4
CCn1nc(C)c(C2C(C#N)=C(N)Oc3n[nH]c(C)c32)c1C (stereo unspecified) | / | / | 2 | / | / | /
Cc1sc2nc(SCC(=O)C(C)(C)C)n(Cc3ccco3)c(=O)c2c1C | 73* | 0.3 | -5 | 12 | 0.9 | 1
Cc1csc(NC(=O)c2cc(-c3ccccc3)nc3ccccc23)n1 | / | / | 1 | / | / | /
Cc1ccc2cc(C#N)c(NCCCNC(=O)C3CCCO3)nc2c1 (stereo unspecified) | 24 | 0.8 | -3 | 22 | 0.8 | /
C(=N\N1CCN(C2c3ccccc3-c3ccccc32)CC1)/c1ccncc1 | 36 | 0.6 | 1 | 34 | 0.7 | /
Cc1ccc(C(=O)Oc2coc(CSc3nnc(NC(=O)c4cccs4)s3)cc2=O)cc1 | / | / | -3 | / | / | /
COc1ccc2nc(NC(=O)C3COc4ccccc4O3)sc2c1 (stereo unspecified) | 45 | 0.5 | 1 | 57* | 0.4 | 1
SMILES | CYP2C9 inh | CYP2C9 act | MRP-1 activ | CYP2C19 inh | CYP2C19 act | MRP resist rev
Oc1ccc(-c2[nH]ncc2-c2ccc(Cl)cc2)c(O)c1 | 91* | 0.1 | -4 | 92* | 0.1 | -7
CCC(=O)N1CCc2cc(S(=O)(=O)CCC(=O)NCCc3ccccc3)ccc21 | 50* | 0.5 | -2 | 35 | 0.7 | 19
O=C(C1CCN(S(=O)(=O)c2ccc(Br)s2)CC1)N1CCc2ccccc21 | 12 | 0.9 | -1 | 43 | 0.6 | -11
O=C(COC(=O)Cc1cccs1)Nc1ccc(F)c(F)c1F | 25 | 0.8 | 0 | 75* | 0.3 | 4
COc1ccccc1NC(=O)Cn1nc(-c2ccc(Cl)cc2)c2ccccc2c1=O | 70* | 0.3 | -5 | 41 | 0.6 | -33
CCCCNC(=O)CSc1nc2ccccc2c(=O)n1CC1COc2ccccc2O1 (stereo unspecified) | 32 | 0.7 | -5 | 70* | 0.3 | -11
CCc1ccc2[nH]c(=O)c(CN(Cc3ccccc3OC)Cc3nnnn3Cc3ccco3)cc2c1 | 96* | 0 | -3 | 58* | 0.4 | -12
CC(C)COC(=S)Nc1ccccc1 | 23 | 0.8 | 0 | 78* | 0.2 | 16
CCOc1ccc2nc(SCC(=O)N(C)C)[nH]c2c1 | 14 | 0.9 | -1 | 19 | 0.8 | 8
Cc1nc2c(-c3ccc(F)cc3)c(C)nn2c(C)c1CCC(=O)N1CCN(c2ccccc2)CC1 | 56* | 0.4 | -3 | 50* | 0.5 | 6
CC(=O)Nc1ccc([C@H]2[C@H](C)CC[C@H]3C(=O)N4[C@@H](CC[C@@H](C)[C@@H]4c4ccc(NC(C)=O)cc4)C(=O)N32)cc1 | / | / | -2 | / | / | /
Cc1cc(C)cc(NC(=O)c2nnn(Cc3cc(C)ccc3C)c2N)c1 | 68* | 0.3 | 0 | 31 | 0.7 | 3
CN(C)c1ccc(C(=O)C(O)c2ccccc2)cc1 (stereo unspecified) | / | / | -3 | / | / | 27
CCn1cc(/C=N\NC(=O)Cc2ccc(Cl)cc2)cn1 | / | / | 0 | / | / | /
CCOC(=O)c1nc2ccccc2s1 | 3 | 1 | -3 | 7 | 0.9 | -14
O=C(Nc1cccc(Cl)c1)N(Cc1nc2ccccc2c(=O)[nH]1)Cc1cccs1 | / | / | -4 | / | / | /
Cc1cc(C)c2c(=O)n(CC(=O)N3CCC(Cc4ccccc4)CC3)sc2n1 | 40 | 0.6 | -6 | -3 | 1 | -7
COc1ccccc1NC(=O)CSc1nc(O)cc(=O)[nH]1 | -5 | 1.1 | 2 | -18 | 1.2 | -5
Cn1cc(S(=O)(=O)CC(=O)Nc2ccc(Br)cc2)c2ccccc21 | -1 | 1 | -2 | 99* | 0 | 5
CCC(=O)N1CCN(c2ccc(NC(=O)c3cc4ccccc4o3)cc2Cl)CC1 | 50* | 0.5 | -4 | 36 | 0.6 | -8
CCOC(=O)c1c(N)sc2c(OC)c(Br)ccc12 | 63* | 0.4 | 2 | 2 | 1 | 11
O=C(NC1(C(F)(F)F)N=C2SCCN2C1=O)c1cccnc1 (stereo unspecified) | / | / | 0 | / | / | /
Cc1cc(C)nc(NS(=O)(=O)c2ccc(NC(=O)c3cccc(N4C(=O)CCC4=O)c3)cc2)n1 | / | / | 0 | / | / | /
CNc1sc(C(=O)c2ccccc2F)c(N)c1-c1nc2ccccc2s1 | 84* | 0.2 | 6.8* | 89* | 0.1 | -2
CCOc1ccccc1NC(=O)N1CCC(NC(=O)c2cccc(C)c2)CC1 | -164 | 2.6* | 0 | 37 | 0.6 | 1

High-throughput results from PubChem BioAssay.
